# Experimental data published in PubChem BioAssay (NCATS).
# “And” between values parts separate entries of the source, which are not always exact repeats. Equal values may be shown once. Inconclusive results are not listed. Unmarked numbers belong to inactive results. The source made the active and inactive calls. The call rests on the fitted dose curve; in most records, active means well fitted curve in the direction sought with a large enough effect; inconclusive means small, poorly fitted or top-dose-only effect, or another doubt; inactive means no such curve, though single readings can be large; an effect the other way counts as inactive or inconclusive.
# Legend:
# [1] = Viability qHTS for spleen associated tyrosine kinase inhibitor (SYKi) naive MV4-11 cells (AID 1963823); further: nearly all actives have a fitted effect of over 40% in size
# Method in brief: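 Viability of MV4-11 AML cells lacking prior SYK inhibitor exposure is scored by CellTiter-Glo luminescence following 72 hr compound incubation at 37 C, 5% CO2, seeded at 500 cells per well.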
# [2] = Cellular viability qHTS for adrenocortical cancer (ACC) cell line NCI-H295R (AID 1963990); further: nearly all actives have a fitted effect of over 60% in size;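 on activity change, negative = viability loss: 0% = DMSO only wells and -100% = full killing with cytotoxic reference compound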
# Method in brief: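 Viability of NCI-H295R after 48 h of treatment (final up to 46 uM) measured through cellular ATP luminescence.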
# [3] = Cellular viability qHTS for adrenocortical cancer (ACC) cell line SW-13 (AID 1963989); conditions: SW-13 ACC cells viability, CellTiter-Glo, 48 h; activity (max response): hits give low values; further: nearly all actives have a fitted effect of over 65% in size;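 on activity (max response): cells grown in serum-free medium with ITS supplement; on the % scale 0 is the no-effect control and ±100 the full control effect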
# Method in brief: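 Here, serum-free SW-13 cultures were dosed up to 46 uM. Following 48 h, ATP-dependent luminescence (CellTiter-Glo) reported viable cells, and logistic modeling produced IC50 values.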
# Potency means the concentration at half of the fitted maximal effect.
smiles,measurement,setting,value
CCCC(CCC)(C(=O)OCC)C(=O)OCC,Potency,[1],inactive
same,Potency,[2],inactive
COc1ccc(C(=O)N2CCN(c3ccc4c(c3)CCC(=O)N4)CC2)cc1OC,Potency,[1],inactive
same,activity (max response),[3],5.3%
same,Potency,[2],inactive
CCc1cc(S(=O)(=O)O)c2cc(C(C)C)cccc1-2,Potency,[1],inactive
same,Potency,[2],inactive
CC(C)(C)C(O)/C=C/c1ccc2c(c1)OCO2 (configuration not stated),Potency,[1],inactive
same,Potency,[2],inactive
CCN1CCN(Cc2ccc(NC(=O)Nc3ccc(Oc4cc(NC)ncn4)cc3)cc2C(F)(F)F)CC1,Potency,[1],inactive
same,Potency,[2],10 µM (active)
FC(F)(F)c1ccccc1-n1ccnc1,Potency,[1],inactive
same,activity (max response),[3],17.5%
same,Potency,[2],inactive
COc1cc(OC)c(/C=C/S(=O)(=O)Cc2ccc(OC)c(NCC(=O)O)c2)c(OC)c1,Potency,[1],92 nM (active) and 105 nM (active)
same,Potency,[2],0.0224 µM (active)
CN1CCN(C(=O)[C@H]2[C@@H](C(=O)O)[C@H]3CC[C@@H]2O3)CC1,viability (% of control),[1],78.3% [at 9.25 µM]
same,activity (max response),[3],-7.83%
same,"activity change, negative = viability loss",[2],2.26% [at 9.17 µM]
Cc1ncc(CO)c(CO)c1O,Potency,[1],3.76 µM (active)
same,activity (max response),[3],1.35%
same,Potency,[2],inactive
O=C1Nc2ccc(I)cc2/C1=C/c1cc(Br)c(O)c(Br)c1,Potency,[1],18.6 µM (active)
same,Potency,[2],inactive
CCCCCCCOc1ccc(CCC(N)(CO)CO)cc1C(F)(F)F,Potency,[1],7.42 µM (active)
same,Potency,[2],10 µM (active)
CCN(CC)CCOC(=O)C(c1ccccc1)C1CCCCC1 (configuration not stated),Potency,[1],inactive
same,activity (max response),[3],12.1%
same,Potency,[2],inactive
C[C@H]1CNC(=O)c2cnn3ccc(nc23)N[C@H](C)c2cc(F)ccc2O1,Potency,[1],0.525 µM (active)
same,Potency,[3],8.91 µM (active)
same,Potency,[2],8.91 µM (active)
